High-throughput results as filed in PubChem BioAssay.
KCNQ2 pot – enhances the rat KCNQ2 potassium channel; O88943; CHO-K1 KCNQ2, FluxOR thallium flux fluorescence; stronger effect = higher value; hit rate 0.54% among 310,000; B-score at 10 µM;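 active = fluorescence ratio B-score at least 3 SD of library B-scores, with initial fluorescence B-score within 3 of them, cut at about 5.3 in these data; same plate scores as AID 2156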;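 also: B-score of peak minus minimum over baseline fluorescence ratio after K+ and Tl+ stimulus; positive B-score means potentiation of KCNQ2 with more thallium influx and brighter signal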
KCNQ2 inh – inhibitors of rat KCNQ2 potassium channel; O88943; CHO-K1 KCNQ2, FluxOR thallium flux, 20 min; stronger effect = lower value; B-score at 10 µM; hit rate 1.1% among 310,000; AID 2156;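 active = fluorescence ratio B-score at most minus 3 library SDs, with starting brightness B-score within 2 library SDs, cut at about -5.5 in these data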
Kir21 conf inh – confirmation of mouse Kir2.1 potassium channel inhibitors; shares compounds with KCNQ2 pot; hit rate 41% among 2,300; AID 2032; Kir2.1-expressing cells, FluxOR thallium flux fluorescence; stronger effect = lower value; Tl flux remaining, % of negative control (stronger effect = lower value), % at 10 µM;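 active = Primary-screen hit whose thallium flux fell at least 3 control SD below untreated wells in both duplicates, with normal baseline fluorescence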;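 also: 0% = blank wells without stimulus and 100% = stimulated no-compound controls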
HEK293 Tl flux – parental HEK293 activity in Kir2.1 inhibitor counter-screen. shares compounds with KCNQ2 pot. parental HEK293 cells, FluxOR thallium flux fluorescence; 0% = unstimulated blank wells. FluxOR signal as % of negative control (100 = no effect), % at 10 µM. hit rate 19% among 2,300. AID 2105;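 active = dye signal at least 3 control SD above or below untreated wells in both duplicates, raw fluorescence within 3, either direction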;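 also: percent is based on the flux ratio of peak minus minimum fluorescence over baseline F0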
CHO-K1 Tl ctr – alters thallium flux in parental CHO-K1 cells, KCNQ2 counter-screen | FluxOR thallium flux fluorescence; zero = vehicle mean+3SD, 100% = vehicle-minus-blank window | AID 2282 | shares compounds with KCNQ2 pot | hit rate 43% among 1,200 | activity increase over 3SD of controls, % at 10 µM;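 active = signal rise of at least 3 SD above the untreated control mean, in both duplicate wells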;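 also: counter screen of KCNQ2 potentiator hits so any rise reflects channel-independent effects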
KCNQ1 sel pot – selectivity of KCNQ2 potentiators: effect on human KCNQ1. shares compounds with KCNQ2 pot. CHO KCNQ1 stable, FluxOR thallium flux fluorescence; beyond 3SD, as % of vehicle-control signal. activation over 3SD threshold, % at 10 µM. hit rate 28% among 1,200;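 active = fluorescence ratio rise of at least 3 SD of vehicle wells above their mean, in both replicate wells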;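 also: 0% = vehicle mean plus 3 SD and 100% = vehicle minus unstimulated blank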
KCNQ2 pot conf – rat KCNQ2 channel potentiator confirmation; shares compounds with KCNQ2 pot; CHO-KCNQ2 cells, FluxOR thallium flux fluorescence; potentiation, less the hit threshold, % at 10 µM; hit rate 68% among 1,200; AID 2287;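 active = fluorescence ratio rising 3 SD or more over the vehicle control mean in both replicates, plus primary screen hit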;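 also: peak minus minimum thallium fluorescence divided by baseline after K/Tl stimulus; 0% = vehicle mean plus 3 SD and 100% = vehicle minus unstimulated blank difference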
Kir21 spec – tests whether KCNQ2 potentiators also affect mouse Kir2.1; shares compounds with KCNQ2 pot; HEK293 Kir2.1, FluxOR thallium flux fluorescence; AID 2345; activity over 3SD threshold, % at 10 µM; hit rate 2% among 1,200;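 active = fluorescence ratio rise of at least 3 SD above the vehicle-control mean, seen in both replicates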;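 also: 0% = vehicle mean plus 3 SD and 100% = vehicle minus no-stimulus blank window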
KCNQ2 W236L pot – rat KCNQ2 W236L mutant potentiation by KCNQ2 potentiators | current increase over 3SD of negative controls (%), stronger effect = higher value, % at 25 µM | AID 2558 | hit rate 10% among 940 | shares compounds with KCNQ2 pot | CHO KCNQ2-W236L, automated patch clamp current;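 active = current increase at least 3 SD of the untreated controls above them in both duplicate recordings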
Target sequence (O88943 whole entry W236L, looked up): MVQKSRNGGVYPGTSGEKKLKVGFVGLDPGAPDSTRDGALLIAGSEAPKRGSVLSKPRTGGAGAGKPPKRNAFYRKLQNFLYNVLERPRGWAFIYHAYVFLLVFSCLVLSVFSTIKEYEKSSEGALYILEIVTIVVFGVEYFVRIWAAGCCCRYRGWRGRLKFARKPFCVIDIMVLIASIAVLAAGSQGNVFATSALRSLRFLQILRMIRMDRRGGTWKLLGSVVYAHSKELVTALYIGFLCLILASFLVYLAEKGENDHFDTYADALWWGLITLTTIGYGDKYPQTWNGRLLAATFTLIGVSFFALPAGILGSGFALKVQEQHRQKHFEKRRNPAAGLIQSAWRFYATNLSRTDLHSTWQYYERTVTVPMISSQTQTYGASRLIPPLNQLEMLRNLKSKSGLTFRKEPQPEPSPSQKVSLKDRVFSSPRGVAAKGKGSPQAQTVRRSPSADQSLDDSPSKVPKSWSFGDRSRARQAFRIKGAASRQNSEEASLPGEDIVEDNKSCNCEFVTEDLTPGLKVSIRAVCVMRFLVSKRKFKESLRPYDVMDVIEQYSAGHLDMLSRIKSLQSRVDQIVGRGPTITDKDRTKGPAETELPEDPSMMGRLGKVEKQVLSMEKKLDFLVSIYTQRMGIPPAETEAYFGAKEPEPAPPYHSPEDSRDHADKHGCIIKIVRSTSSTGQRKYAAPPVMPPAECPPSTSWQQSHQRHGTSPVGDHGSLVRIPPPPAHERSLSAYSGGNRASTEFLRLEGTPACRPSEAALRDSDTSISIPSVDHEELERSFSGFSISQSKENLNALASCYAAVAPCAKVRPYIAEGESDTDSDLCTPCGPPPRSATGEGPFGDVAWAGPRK
Starred values were filed as active, the others as inactive; i = inactive; nt = no result shown. An excerpt weighted towards active compounds, which were near 1.6% of everything screened.

SMILES	KCNQ2 pot	KCNQ2 inh	CHO-K1 Tl ctr	KCNQ1 sel pot	KCNQ2 pot conf	Kir21 spec	KCNQ2 W236L pot	others
COc1cccc(CN2CC(C(=O)NCc3ncc(C)[nH]3)CCC2=O)c1 (configuration not stated)	1.58	i	nt	nt	nt	nt	nt
Cc1oc2c(cc(NS(=O)(=O)c3ccc(F)cc3)c3ccccc32)c1C(=O)O	nt	i	nt	nt	nt	nt	nt
OC(CNCCc1ccc(C(F)(F)F)cc1)COC(c1ccccc1)c1ccccc1 (configuration not stated)	nt	i	nt	nt	nt	nt	nt	Kir21 conf inh=51.0%*;HEK293 Tl flux=68.0%*
O=C(CSc1nc2ccccc2[nH]1)N1CCCCC1	0.33	i	nt	nt	nt	nt	nt
O=C(/C=C/c1ccco1)NC(=S)Nc1ccccc1N1CCCC1	nt	i	nt	nt	nt	nt	nt
CCn1ccnc1C(O)(c1ccccc1)c1ccccc1	nt	i	nt	nt	nt	nt	nt
CCOc1cc(CNCCO)cc(Br)c1OCc1ccccc1	nt	i	nt	nt	nt	nt	nt	Kir21 conf inh=i;HEK293 Tl flux=i
CCCCN(CCCC)C(=S)N/N=C/c1c(C)[nH]n(-c2ccccc2)c1=O	6.65*	i	0.0*	-27.4	-29.7	-24.1	nt	Kir21 conf inh=i;HEK293 Tl flux=i
COc1ccccc1C1CCN(C(=O)c2ccc(Cl)cc2)CC1	nt	i	nt	nt	nt	nt	nt
O=C(/C=C/c1ccc([N+](=O)[O-])cc1)c1cccs1	nt	i	nt	nt	nt	nt	nt
COc1cc(/C(C)=C/c2ccccc2)c2c(c1)oc1ccccc12	nt	i	nt	nt	nt	nt	nt
Cc1cc(OCCOCCNCc2ccccc2)ccc1C(C)C	2.23	i	nt	nt	nt	nt	nt	Kir21 conf inh=21.5%*;HEK293 Tl flux=i
OC(CNCC1(N2CCCCC2)CCCCC1)COc1ccc(Cl)cc1Cl (configuration not stated)	2.54	i	nt	nt	nt	nt	nt	Kir21 conf inh=50.0%*;HEK293 Tl flux=75.0%*
CCN(CC)c1ccc(NC(=O)c2ccc3c(c2)OCO3)c(C)c1	2.86	i	nt	nt	nt	nt	nt
O=C(COC(=O)C1(c2ccc(F)cc2)CCCC1)NCc1ccc2c(c1)OCO2	nt	i	nt	nt	nt	nt	nt
CCCCN1C(=O)C(=Nc2cccc3cnccc23)c2ccccc21	nt	i	nt	nt	nt	nt	nt	Kir21 conf inh=36.5%*;HEK293 Tl flux=i
CCOc1cc(CNCc2ccccn2)cc(Cl)c1OCC	nt	i	nt	nt	nt	nt	nt
COc1cccc(NC(=O)NCCCSC2CCCCC2)c1	6.54*	i	-5.3	-15.7	13.4*	-24.7	i	Kir21 conf inh=i;HEK293 Tl flux=i
CN(CCCN1c2ccccc2CCc2ccccc21)CC(=O)c1ccc(Cl)cc1	nt	i	nt	nt	nt	nt	nt
Cc1cc(OCc2nnc(SC(C)C(=O)O)n2Cc2ccccc2)ccc1Cl (configuration not stated)	nt	i	nt	nt	nt	nt	nt
O=Cc1cccc(OC(=O)Nc2ccccc2)c1	0.12	i	nt	nt	nt	nt	nt
c1ccc(-c2nc3c(ccc4ccccc43)[nH]2)nc1	8.38*	i	30.8*	6.1*	46.8*	-27.4	i	Kir21 conf inh=i;HEK293 Tl flux=i
O=S(=O)(c1ccc(Cl)cc1)N1CCCC1c1nc(-c2ccc(Cl)cc2)no1 (configuration not stated)	nt	i	nt	nt	nt	nt	nt
Cc1ccc(C)c(S(=O)(=O)N2CCCOC2CNC(=O)C(=O)NCc2ccccn2)c1 (configuration not stated)	1.64	i	nt	nt	nt	nt	nt
Cc1cc(Cl)cc(C)c1OCCOCCNCc1ccccc1	nt	i	nt	nt	nt	nt	nt	Kir21 conf inh=14.5%*;HEK293 Tl flux=i
COc1c(C)cc(C(=O)C2CCCN(Cc3ccc(Oc4ncccn4)cc3)C2)cc1C (configuration not stated)	nt	i	nt	nt	nt	nt	nt
COc1cccc(CNc2cc(CSc3ccc(Cl)cc3)nc(C)n2)c1	nt	i	nt	nt	nt	nt	nt	Kir21 conf inh=53.5%*;HEK293 Tl flux=i
